# Experimental data from PubChem BioAssay (NCI).
# About 83,000 compounds went through this panel and 20% of them were active in at least one assay; those are over-represented in the sample as a whole.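 Note: values are percent growth. 100 is the growth of untreated cells, values between 100 and 0 indicate rising inhibition; between -100 and 0 indicates cell death.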 A number with no mark means an inactive call. Activity calls are given as the source filed them. The calls were made as follows: active = growth percent below 10; inactive = the rest.
# System: LOX IMVI melanoma
# Experiment: NCI-60 one-dose screen, 48 h (100 = growth as untreated, 0 = no growth, -100 = all killed)
# Settings: 10 µM unless noted
row,Structure (SMILES),growth
1,CSCCC1NC(=O)C(C(C)=Nc2ccccc2)=C1O (configuration not stated),105%
2,CC1(C)C2CCC(O)(C(=O)O)C1C2 (configuration not stated),110%
3,COc1ccc(CCN2COc3c([C@@H](C)CCC=C(C)C)ccc(C)c3C2)cc1OC,64.3%
4,COc1ccc(C(=O)C(CN(C)C)c2ccccc2)cc1 (configuration not stated),10.3%
5,Oc1ccc(CCCCCCc2ccc(O)cc2)cc1,53.3%
6,c1ccc(C2=Nc3ccccc3SC2)cc1,90.4%
7,O=C(O)c1cn(-c2ccccc2)nc1-c1ccc(O)cc1,91.7%
8,COc1cc(/C=C/C(=O)c2c(C)nc3ccccc3c2C)ccc1OCCCOc1cc2c(cc1OC)C(=O)N1CCC[C@H]1C=N2,-99.3% (active)
9,COc1ccc(Br)c2ccccc12,101%
10,CC(=O)c1cccc(Nc2ncnc3ccc(NC(=O)c4ccco4)cc23)c1,92.5%
11,CCN(CC)c1ccc(C(=N)c2ccc(N(C)C)cc2)cc1,19.1%
12,CCCCCCCCCCCCCCCCCC1=NC(C)(C)CN1C(C)(C)CO,-100% (active)
13,COC(=O)c1ccc(NC(N)=NCCC(C)(C)c2ccc(C(F)(F)F)cc2)nc1,-77.3% (active)
14,CCCCCCCCCCCC1=NC(C)(C)CN1C(C)(C)CO,-35.1% (active)
15,CO[C@@]12[C@@H]3NC3CN1C1=C(C(=O)C(N)=C(C)C1=O)[C@@H]2COC(N)=O (some centres not stated),-50.2% (active)
16,Cc1cc(NC(=O)c2ccc(N)cc2)ccc1N=Nc1ccc2cc(S(=O)(=O)O)cc(S(=O)(=O)O)c2c1,99%
17,CCCCCCCCCCCCCCCC1=NCC[N+]1(CCO)CCO,5.42% (active)
18,CC1CN(CCCOC(=O)Nc2ccc(Cl)cc2)CCN1C(C)(C)C (configuration not stated),91.9%
19,O=c1c2sc3ccccc3c2nnn1-c1ccc(F)c(Cl)c1,58.1%
20,Clc1ccccc1Nc1nnc(-c2ccncc2)s1,110%
21,COc1cc2c(cc1I)-c1c(cc(OC)c(OC)c1OC)CC[C@@H]2NC(C)=O,33.8%
22,COC(=O)c1cc(Cl)cc([N+](=O)[O-])c1O,114%
23,CCN(CC)c1ccc2nc3c4ccccc4c(=O)cc-3n(-c3ccccc3)c2c1,-23.2% (active)

# System: SK-MEL-28 melanoma
# Experiment: as above
# Settings: 10 µM unless noted
row,Structure (SMILES),growth
1,COc1cc(-c2nc(-c3nc4cc(C(=O)c5ccccc5)ccc4[nH]3)cc3c2[nH]c2ccccc23)cc(OC)c1OC,102%
2,COc1cc(C2=NOC(c3cc(OC)c(OC)c(OC)c3)C2)ccc1OCCCCOc1cc2c(cc1OC)C(=O)N1CCC[C@H]1C=N2 (some centres not stated),-66.1% (active)
3,O=C(CCCCCCc1nc2ccc(Br)cc2[nH]1)NO,-16.7% (active)
4,CCCCOc1ncnc2nc[nH]c12,111%
5,CC(C)=CCC[C@H](C)c1ccc(C)c2c1OCN(CCO)C2,111%
6,O=C(Nc1cccc(Cl)c1)Nc1cc(C(F)(F)F)ccc1Cl,25.5%
7,CCCCC(CCc1ccccn1)C(=O)c1ccccc1 (configuration not stated),108%
8,Nc1cccc(S(=O)(=O)c2cccc(N)c2)c1,126%
9,O=C(Nc1ccc2ncnc(Nc3ccc(F)c(Cl)c3)c2c1)c1cccs1,65.8%
10,O=[N+]([O-])c1ccccc1CN1CCCCC1,117%
11,COc1cc2c(cc1OCCCOc1cc3c(cc1OC)C(=O)N1CCC[C@H]1C=N3)C=CC(C)(C)O2,33.2%
12,CCCCCCCCCC1=NC(C)(C)CN1C(C)(C)CO,131%
13,COCCn1c(Nc2ccc(C(=O)NO)cc2)nc2ccccc21,61.3%
14,O=C(CSc1ccc(Cl)cc1)Nc1ccc(-c2nc3ccccc3s2)c(Cl)c1,108%
15,COc1cc(/C=C2\C(=O)Nc3ccc(N(C)C)cc32)cc(OC)c1OC,43.4%
16,CC(C)(C)NC(=O)C(OC(=O)C1CCc2cc(F)ccc2O1)c1ccccc1Cl (configuration not stated),108%
17,CSCCC1NC(=O)C(C(C)=Nc2ccccc2)=C1O (configuration not stated),110%
18,CC1(C)C2CCC(O)(C(=O)O)C1C2 (configuration not stated),102%
19,COc1ccc(CCN2COc3c([C@@H](C)CCC=C(C)C)ccc(C)c3C2)cc1OC,69.4%
20,COc1ccc(C(=O)C(CN(C)C)c2ccccc2)cc1 (configuration not stated),-44.9% (active)

row,Structure (SMILES),growth
1,Oc1ccc(CCCCCCc2ccc(O)cc2)cc1,104%
2,c1ccc(C2=Nc3ccccc3SC2)cc1,109%
3,O=C(O)c1cn(-c2ccccc2)nc1-c1ccc(O)cc1,101%
4,COc1cc(/C=C/C(=O)c2c(C)nc3ccccc3c2C)ccc1OCCCOc1cc2c(cc1OC)C(=O)N1CCC[C@H]1C=N2,-63.1% (active)
5,COc1ccc(Br)c2ccccc12,122%
6,CC(=O)c1cccc(Nc2ncnc3ccc(NC(=O)c4ccco4)cc23)c1,98.7%
7,CCN(CC)c1ccc(C(=N)c2ccc(N(C)C)cc2)cc1,26.5%
8,CCCCCCCCCCCCCCCCCC1=NC(C)(C)CN1C(C)(C)CO,-100% (active)
9,COC(=O)c1ccc(NC(N)=NCCC(C)(C)c2ccc(C(F)(F)F)cc2)nc1,35.2%
10,CCCCCCCCCCCC1=NC(C)(C)CN1C(C)(C)CO,-5.89% (active)
11,CO[C@@]12[C@@H]3NC3CN1C1=C(C(=O)C(N)=C(C)C1=O)[C@@H]2COC(N)=O (some centres not stated),23%
12,Cc1cc(NC(=O)c2ccc(N)cc2)ccc1N=Nc1ccc2cc(S(=O)(=O)O)cc(S(=O)(=O)O)c2c1,117%
13,CCCCCCCCCCCCCCCC1=NCC[N+]1(CCO)CCO,115%
14,CC1CN(CCCOC(=O)Nc2ccc(Cl)cc2)CCN1C(C)(C)C (configuration not stated),106%
15,O=c1c2sc3ccccc3c2nnn1-c1ccc(F)c(Cl)c1,72.7%
16,Clc1ccccc1Nc1nnc(-c2ccncc2)s1,100%
17,COc1cc2c(cc1I)-c1c(cc(OC)c(OC)c1OC)CC[C@@H]2NC(C)=O,41.6%
18,COC(=O)c1cc(Cl)cc([N+](=O)[O-])c1O,120%
19,CCN(CC)c1ccc2nc3c4ccccc4c(=O)cc-3n(-c3ccccc3)c2c1,9.68% (active)
